Compound activity deposited in PubChem BioAssay by National Center for Advancing Translational Sciences (NCATS).
HCV inh = HCV inhibition; Potency, µM (series often up to 41.8 µM), for the others: at the top dose activity change, negative = inhibition, most hits filed as inhibitors; 340,000 compounds, 3.4% hits; Huh7.5.1 HCVcc-Cre infection, luciferase reporter, 44 h; also: % is scaled to controls: 0 for no effect and ±100 for the full control effect
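A cell-based infection assay in which seeded cells (1,000 per well) receive test compound after 4 h, are inoculated with HCVcc-Cre at approximately 0.5 moi, and are incubated 44 h before luminescence detection.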
SARS PLP yeast = inhibitors of SARS-CoV papain-like protease in yeast. S. cerevisiae expressing SARS-CoV PLpro, growth rescue. 330,000 compounds, 0.19% hits. AID 485353. Potency, µM (highest dose often 32.9 µM), for inactives: at the top dose activity, positive = growth rescue, actives largely listed as activators; calls by dose curve; also: 0% is about no effect; nearly all actives have a fitted effect of over 55% in size
Pf growth 96h = P. falciparum growth inhibition at 96 hour, primary screen for plastid delayed-death inhibitors; 320,000 compounds, 6.9% hits; Potency, µM (doses to about 28.7 µM), inactives show at the top dose activity change, negative = inhibition, most hits filed as inhibitors; P. falciparum luciferase reporter growth, 96 h; also: % is scaled to controls: 0 for no effect and ±100 for the full control effect
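Two-generation exposure (96 h) targets delayed-death phenotype. Reporter parasites carrying integrated firefly luciferase, in red cells at 2% hematocrit and 0.05% parasitemia final, kept at 37 C, 5% CO2; luminescence loss indicates inhibition.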
NS1 function inh = influenza NS1 inhibition. Potency, µM (top dose mostly 46.1 µM), inactives show at the highest dose activity, positive = more growth. 270,000 compounds, 0.4% hits. AID 2326; calls by dose curve; also: actives are rising curves; nearly all actives have a fitted effect of over 50% in size
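Read-out: OD600 growth recovery of NS1-expressing budding yeast. Cells grown overnight at 30C in -URA glucose medium, washed, resuspended and diluted 1:100 in 2% galactose assay medium, pH 6.0. Same strain lacking NS1 served as positive control.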
Pf growth 48h = P. falciparum growth inhibition at 48 hours (one generation); P. falciparum luciferase growth in erythrocytes, 48 h; Potency, µM (highest dose often 28.7 µM), for the others: top-dose activity change, negative = inhibition, actives largely listed as inhibitors; AID 504832; 310,000 compounds, 5.9% hits; also: % is scaled to controls: 0 for no effect and ±100 for the full control effect
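First compound was added to culture medium, then infected red cells at 0.1% parasitemia and 2% hematocrit (final). After incubation at 37 C under 5% CO2, luciferase detection reagent was dispensed and light output recorded.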
AMA1 RON2 block = inhibitors of Plasmodium falciparum AMA1-RON2 interaction; AlphaScreen AMA1-biotinylated RON2 peptide binding; Potency, µM (titrated, usually from 58.2 µM), for inactives: top-dose activity change, negative = inhibition, actives largely listed as inhibitors; 360,000 compounds, 0.2% hits;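 also: 0% = vehicle wells and -100% = peptide control; nearly all actives have a fitted effect of over 45% in size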
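AMA1 (3D7) with his tag at 25 nM final met compounds first, then biotinylated RON2 peptide at 25 nM; detection used donor plus acceptor beads, 10 µg/mL apiece, read by AlphaScreen after 30 min at room temperature.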
Numbers without * were called inactive; ? = inconclusive; / = no result shown; [ ] = dose if it differs, or a comment. Rows were chosen to be rich in hits. Some 12% of all compounds tested hit in one or more screens of this group. Unless noted, calls follow the shape of the dose curve; as a rule, active = well fitted curve in the direction sought with a large enough effect; inconclusive = small, poorly fitted or top-dose-only effect, or another doubt; inactive = no such curve, though single readings can be large; an effect the other way counts as inactive or inconclusive. Potency is read from the fitted curve at half-maximal effect.

SMILES	HCV inh	SARS PLP yeast	Pf growth 96h	NS1 function inh	Pf growth 48h	AMA1 RON2 block
O=C1c2[nH]nc(-c3ccccc3O)c2C(c2cccc(O)c2)N1Cc1ccco1 (stereo unspecified)	?	4%	?	12%	2%	-12%
O=C(Nc1ccc(-n2nncc2-c2ccco2)cc1)c1cc2ccccc2oc1=O	1%	0%	12µM*	5µM*	3%	?
C=CCn1c(SCC(=O)OCC)nc2cc(C(=O)NCc3ccco3)ccc2c1=O	?	6%	7.4µM*	2%	/	3%
O=C(O)Cn1c(=O)c(-c2ccccc2)nc2ccccc21	29%	2%	7.4µM*	18%	13%	13%
CCOc1ccc(OCc2ccc(C(=O)Nc3cccnc3)o2)cc1	-15%	1%	9.3µM*	-44%	12µM*	-8%
CC(=O)NC1=C(N(C)C2CCS(=O)(=O)C2)C(=O)c2ccccc2C1=O (stereo unspecified)	-58%	4%	2.1µM*	20%	13µM*	9%
COc1ccccc1NS(=O)(=O)c1ccc(C)c(C(N)=O)c1	-3%	1%	5.2µM*	8%	16%	11%
CC(=O)C[C@H](O)CC(=O)[C@H]1OC(=O)CCCCCCCc2ccccc21	?	-13%	?	/	77%	5%
CCN(C(=O)C(C)Sc1ccc(S(=O)(=O)N2CCN(C)CC2)cn1)c1ccccc1 (stereo unspecified)	-3%	-3%	12µM*	/	?	-2%
C=C1C(=O)C2=CC1CCC(=O)C1(C)CCC(OC(C)=O)C(C)(C)C1CC2O (stereo unspecified)	11µM*	/	/	/	/	12%
Cc1cc(NC(=O)c2ccc3c(c2)OCCO3)ccc1NC(=O)c1cc2ccccc2o1	11µM*	0%	?	-1%	21%	-2%
CCc1cc2c(SCC(=O)NC3CCCC3)ncnc2s1	/	/	/	/	/	-13%
CCOCCCNC(=O)c1cc(C)nn1-c1ccccc1	21%	6%	12µM*	-7%	8%	6%
Cc1ccc(C)c(NC(=O)c2ccccc2C(=O)c2ccccc2)c1	/	-5%	0%	/	?	/
COc1ccc(-n2c(SCC(=O)NCC3CCCO3)nc3c(c2=O)SC(C)C3)cc1 (stereo unspecified)	11%	0%	?	9%	12µM*	-13%
CC(=O)N1CCCc2cc(S(=O)(=O)N3CCC(C)CC3)ccc21	6%	9%	?	11%	-11%	13%
CCCC(=O)Nc1ccc2nc(SCC(=O)N3CCCC3)sc2c1	?	-1%	35%	0%	?	-19%
CCCc1cc(=O)[nH]c(SCC(=O)Nc2cc(S(=O)(=O)N(CC)c3ccccc3)ccc2Cl)n1	-7%	1%	/	/	/	-24%
CCOC(=O)N1CCC(Nc2cc(C)nc3c(-c4ccccc4OC)c(C)nn23)CC1	?	-3%	2%	-67%	9.3µM*	0%
O=C(COc1ccc(Br)cc1)Nc1ccc([N+](=O)[O-])cn1	2%	-4%	4.1µM*	5%	37%	-3%
CN1C2CCC1CC(OC(=O)c1cc(Cl)cc(Cl)c1)C2 (stereo unspecified)	14µM*	-6%	12%	-3%	?	10%
CCC(NS(=O)(=O)c1ccc2c(c1)Cc1cc(S(=O)(=O)NC(CC)C(=O)O)ccc1-2)C(=O)O (stereo unspecified)	12%	1%	7%	14%	-11%	-3%
Cc1onc(-c2ccccc2)c1-c1nnc(COC(=O)c2ccc(O)cc2)o1	?	-1%	?	/	-19%	60%
CCOC(=O)CNC(=O)COc1ccc(Cl)cc1Br	7%	-1%	10µM*	-7%	5%	1%
CN(Cc1nc2ccccc2c(=O)[nH]1)C(=O)c1cc(C2CC2)nn1-c1ccccc1	?	/	?	/	?	19%
SMILES	HCV inh	SARS PLP yeast	Pf growth 96h	NS1 function inh	Pf growth 48h	AMA1 RON2 block
Clc1ccc(CNc2ncccn2)cc1	10%	1%	68%	2%	15%[0.00184 µM]	5%
CC1CCN(C(=O)Cn2c3ccccc3c3nc4n(c(=O)c32)CCS4)CC1	-8%	1%	?	8%	?	2%
COc1ccc(N/C(C)=C/C(=O)c2ccccc2)cc1	10µM*	2%	12µM*	-11%	191%	-12%
CN(CCOc1ccccc1)CC(O)COc1ccccc1 (stereo unspecified)	3%	0%	29%	9%	13%	-5%
COc1ccc(NS(=O)(=O)c2cc(NC(=O)Cc3c(F)cccc3Cl)ccc2OC)cc1	13µM*	9%	?	/	5.9µM*	-9%
COCCN1CCN(Cc2nc(Cc3ccc(OC)c(OC)c3)no2)CC1	9%	-1%	-20%	0%	6%	3%
CNc1nc(Cl)c(SC)c(N2CCOCC2)n1	0.89µM*	2%	1%	/	23%	126%
C#CCN(C[C@H]1[C@H](OC(=O)Nc2c(C)noc2C)[C@H](OC(=O)Nc2c(C)noc2C)C[C@@H](C(=O)OC)[C@H]1C(=O)OC)S(=O)(=O)c1ccc(C)cc1	/	/	/	/	/	19%
Cn1c(=O)c(C(=O)N2CCc3ccccc32)cc2cccnc21	12%	-6%	29%	/	61%	36%
CCOc1ccc(C(=O)NCCNC(=O)c2ccc(OCC)cc2)cc1	10%	3%	8%	-3%	?	-4%
CCCC(NC(=S)NCC1CCCO1)C12CC3CC(CC(C3)C1)C2 (stereo unspecified)	11µM*	3%	-1%	/	2.6µM*	30%
CCOC(=O)N1CCN(C(=O)C2CCC(=O)N(Cc3ccccc3OC)C2)CC1 (stereo unspecified)	/	/	/	/	/	5%
C=CCNS(=O)(=O)c1cc(S(=O)(=O)NCC=C)c(OC)cc1OC	-7%	0%	2.9µM*	/	236%	9%
CSc1cccc(NC(=O)c2cnn3ccccc23)c1	-13%	-1%	472%	-1%	370%	0%
CCOCCCNC(=O)c1ccc2c(c1)ncn2-c1cccc(C)c1	?	7%	77%	5%	-17%	-3%
N#CC(=C1C=CC(=NO)C(Cl)=C1)c1ccc(Cl)cc1	6%	/	/	/	/	?
CN=c1scc(-c2ccc(F)cc2)n1/N=C/c1ccc(O)c(O)c1	2.2µM*	-25%	?	/	-52%	-6%
Clc1ccc(-c2ccccc2)nn1	3%	-1%	?	-1%	3%	25%
COc1cc(/C=C(/C#N)c2ccccc2F)ccc1OCc1ccccc1	?	18%	-4%	-5%	12µM*	14%
CC(C)(C)OC(=O)NCCCCc1cn(CC(=O)N2CCN(C(=O)OC(C)(C)C)CC2)nn1	-2%[8.37 µM]	-1%	9%	7%	2%	-3%
COc1ccc(C2CC(c3cccs3)=NN2S(=O)(=O)c2ccc(C)cc2)cc1 (stereo unspecified)	-25%	/	/	/	/	-26%
CCOC(=O)CNC(=O)CSc1nc(Cc2ccccc2)nc2ccccc12	-18%	5%	?	-5%	-1%	1%
